Results reported in the supplement of paper PMC10849652.
Of roughly 7,900 targets only a part is listed; those with a hit were picked by preference. About 0.6% of all pairs of compound and target were hits.

What was measured:
Test in all cases: log2 fold change, soluble protein after heating vs DMSO (PISA); higher = thermal stabilisation; K562 cells, 10 uM, 30 min; active = over 0.2 and 3.5 SD of the protein, either way, in both replicates (recomputed)
[1] = compound: CC1=C(C=C(C=C1)NC(=O)C2=CC(=CC=C2)C(C)(C)C#N)NC3=CC4=C(C=C3)N=CN(C4=O)C
How it was run: (§1)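 K562 cells at 2×10^6 cells/mL were exposed to 10 μM compound for 30 min, then aliquots were heated for 3 min across 48°C-58°C, pooled, and extracted in PBS containing 0.5% NP-40 at 4°C. The supernatant after 21,000xg for 90 min was taken as soluble protein and measured by TMTpro 16plex LC-MS/MS with channel sums equalised. Thermal stability is reported relative to control samples, with values from duplicates. Fold changes are given on a log2 scale.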

[2] = compound: CC1=C(C=C(C=C1)NC(=O)C2=CC(=CC=C2)N(C)C)NC(=O)C3=CC=C(C=C3)O
How it was run: as §1

[3] = compound: CC1=CC=C(C=C1)SC2=C3C=C(SC3=CN=C2)C(=O)N
How it was run: as §1

[4] = compound: CC1=NC(=CC=C1)C2=C(N=C(N2)C(C)(C)C)C3=CC4=NC=CN=C4C=C3
How it was run: as §1

[5] = compound: CCCCN(Cc1ccc(C(=O)NO)cc1)C(=O)Nc1ccccc1 [Nexturastat A]
How it was run: as §1

[6] = compound: CCCS(=O)(=O)Nc1ccc(F)c(C(=O)c2c[nH]c3ncc(-c4ccc(Cl)cc4)cc23)c1F [vemurafenib]
How it was run: as §1

[7] = compound: CCCS(=O)(=O)Nc1ccc(F)c(C(=O)c2c[nH]c3ncc(Cl)cc23)c1F
How it was run: as §1

[8] = compound: CCCc1cc(C)[nH]c(=O)c1CNC(=O)c1cc(-c2ccnc(N3CCN(C)CC3)c2)cc2c1cnn2C(C)C
How it was run: as §1

[9] = compound: CCN(CC)Cc1ccc2cc(COC(=O)Nc3ccc(C(=O)NO)cc3)ccc2c1 [givinostat]
How it was run: as §1

[10] = compound: CCN(CCCOc1ccc2c(Nc3cc(CC(=O)Nc4cccc(F)c4)[nH]n3)ncnc2c1)CCOP(=O)(O)O [barasertib]
How it was run: as §1

Measured: log2 fold change

VPS39 (UniProt Q96JC1)
inactive: [1] 0.049 | [2] -0.015 | [3] 0.011 | [4] 0.031 | [5] 0.014 | [6] 0.041 | [7] 0.059 | [8] -0.029 | [9] 0.019 | [10] 0.053

U2AF2 (UniProt P26368)
Chain of UniProt P26368 (P26368 whole entry, looked up): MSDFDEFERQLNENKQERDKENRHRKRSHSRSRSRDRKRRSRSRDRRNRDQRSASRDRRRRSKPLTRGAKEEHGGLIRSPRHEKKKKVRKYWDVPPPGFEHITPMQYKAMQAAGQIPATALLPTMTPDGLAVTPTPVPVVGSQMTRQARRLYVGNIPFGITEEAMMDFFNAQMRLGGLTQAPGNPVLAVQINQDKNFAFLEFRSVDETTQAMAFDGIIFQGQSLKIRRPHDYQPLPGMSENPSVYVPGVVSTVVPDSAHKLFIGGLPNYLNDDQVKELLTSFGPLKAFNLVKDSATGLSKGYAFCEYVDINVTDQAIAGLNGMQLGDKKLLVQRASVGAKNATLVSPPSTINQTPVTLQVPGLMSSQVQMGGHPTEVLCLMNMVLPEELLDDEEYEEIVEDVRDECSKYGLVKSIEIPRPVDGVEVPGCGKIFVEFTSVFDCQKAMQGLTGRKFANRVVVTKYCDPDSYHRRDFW
inactive: [1] -0.076 | [2] 0.005 | [3] -0.066 | [4] 0.047 | [5] -0.048 | [6] 0.031 | [7] 0.001 | [8] -0.028 | [9] 0.002 | [10] -0.015

TRIM28 (UniProt Q13263)
Chain of UniProt Q13263 (Q13263 whole entry, looked up): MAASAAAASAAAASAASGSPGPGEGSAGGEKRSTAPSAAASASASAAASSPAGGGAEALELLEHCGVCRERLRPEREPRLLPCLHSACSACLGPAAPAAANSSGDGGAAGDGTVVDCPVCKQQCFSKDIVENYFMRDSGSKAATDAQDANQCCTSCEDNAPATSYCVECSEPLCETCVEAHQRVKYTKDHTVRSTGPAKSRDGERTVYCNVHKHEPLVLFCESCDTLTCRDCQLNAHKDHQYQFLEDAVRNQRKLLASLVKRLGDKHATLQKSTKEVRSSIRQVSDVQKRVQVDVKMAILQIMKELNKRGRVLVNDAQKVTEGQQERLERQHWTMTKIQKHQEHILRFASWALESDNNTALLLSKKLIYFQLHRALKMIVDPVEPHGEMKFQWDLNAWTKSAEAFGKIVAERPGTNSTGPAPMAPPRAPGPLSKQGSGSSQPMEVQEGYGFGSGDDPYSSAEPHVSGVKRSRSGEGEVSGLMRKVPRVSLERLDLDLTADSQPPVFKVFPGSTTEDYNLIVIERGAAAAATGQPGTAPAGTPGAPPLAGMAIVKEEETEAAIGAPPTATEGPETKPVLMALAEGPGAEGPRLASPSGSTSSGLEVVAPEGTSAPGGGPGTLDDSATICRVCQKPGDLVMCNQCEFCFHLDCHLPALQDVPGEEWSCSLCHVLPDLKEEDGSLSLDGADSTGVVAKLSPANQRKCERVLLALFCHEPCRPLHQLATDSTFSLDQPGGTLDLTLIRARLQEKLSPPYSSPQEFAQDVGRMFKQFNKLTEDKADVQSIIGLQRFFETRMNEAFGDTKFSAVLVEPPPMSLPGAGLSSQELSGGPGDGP
inactive: [1] 0.013 | [2] -0.049 | [3] 0.013 | [4] 0.041 | [5] -0.059 | [6] 0.078 | [7] 0.075 | [8] 0.012 | [9] 0.039 | [10] 0.04

TRMT10C (UniProt Q7L0Y3)
Chain of UniProt Q7L0Y3 (Q7L0Y3 whole entry, looked up): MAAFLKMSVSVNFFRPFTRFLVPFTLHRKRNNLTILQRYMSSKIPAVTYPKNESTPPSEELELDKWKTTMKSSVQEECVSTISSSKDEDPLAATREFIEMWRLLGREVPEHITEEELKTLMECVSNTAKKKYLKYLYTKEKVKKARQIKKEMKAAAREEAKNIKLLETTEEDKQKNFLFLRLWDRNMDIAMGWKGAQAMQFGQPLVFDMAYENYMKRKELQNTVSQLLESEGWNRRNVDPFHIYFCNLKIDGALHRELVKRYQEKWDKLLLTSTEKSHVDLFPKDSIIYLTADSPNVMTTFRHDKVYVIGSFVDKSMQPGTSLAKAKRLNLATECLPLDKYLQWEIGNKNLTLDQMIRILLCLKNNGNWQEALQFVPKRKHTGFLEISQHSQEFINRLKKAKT
inactive: [1] 0.013 | [2] -0.051 | [3] 0.017 | [4] 0.007 | [5] -0.095 | [6] 0.015 | [7] 0.042 | [8] -0.013 | [9] -0.022 | [10] 0.041

TUBA4A (UniProt P68366)
Chain of UniProt P68366 (P68366 whole entry, looked up): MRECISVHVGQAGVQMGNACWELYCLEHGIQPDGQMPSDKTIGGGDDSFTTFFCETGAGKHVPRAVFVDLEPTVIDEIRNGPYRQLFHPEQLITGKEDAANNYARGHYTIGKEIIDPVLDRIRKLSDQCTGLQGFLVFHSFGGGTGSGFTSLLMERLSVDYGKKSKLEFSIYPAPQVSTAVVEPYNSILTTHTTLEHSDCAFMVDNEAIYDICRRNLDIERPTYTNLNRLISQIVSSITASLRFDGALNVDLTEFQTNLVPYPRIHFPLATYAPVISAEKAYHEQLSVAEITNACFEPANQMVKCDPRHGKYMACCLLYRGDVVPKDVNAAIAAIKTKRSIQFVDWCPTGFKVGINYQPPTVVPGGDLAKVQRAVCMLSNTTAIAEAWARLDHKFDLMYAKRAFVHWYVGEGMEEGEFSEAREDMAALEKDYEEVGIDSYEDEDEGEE
inactive: [1] 0.005 | [2] 0.004 | [3] 0.061 | [4] 0.04 | [5] -0.03 | [6] 0.005 | [7] 0.068 | [8] -0.004 | [9] 0.014 | [10] -0.002

WBP4 (UniProt O75554)
inactive: [1] 0.105 | [2] 0.044 | [3] 0.057 | [4] -0.036 | [5] -0.047 | [6] 0.022 | [7] 0.011 | [8] 0 | [9] -0.043 | [10] -0.022

WNK1 isoform 7 (UniProt Q9H4A3)
inactive: [1] -0.047 | [2] 0.426 | [3] -0.006 | [4] -0.019 | [5] -0.03 | [6] -0.023 | [7] 0.004 | [8] -0.006 | [9] 0.03 | [10] 0.032

TMEM9B (UniProt Q9NQ34)
Chain of UniProt Q9NQ34 (Q9NQ34 whole entry, looked up): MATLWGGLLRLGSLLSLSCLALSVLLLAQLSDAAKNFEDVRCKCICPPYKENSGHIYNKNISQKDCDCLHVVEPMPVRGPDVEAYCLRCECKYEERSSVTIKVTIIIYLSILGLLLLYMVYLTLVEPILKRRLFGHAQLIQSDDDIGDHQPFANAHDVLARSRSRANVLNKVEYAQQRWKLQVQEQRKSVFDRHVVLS
inactive: [1] -0.068 | [2] 0.042 | [3] 0.105 | [4] 0.01 | [5] -0.055 | [6] 0.013 | [7] 0.064 | [8] 0.006 | [9] -0.023 | [10] -0.015

TRIP10 (UniProt Q15642)
Chain of UniProt Q15642 (Q15642 whole entry, looked up): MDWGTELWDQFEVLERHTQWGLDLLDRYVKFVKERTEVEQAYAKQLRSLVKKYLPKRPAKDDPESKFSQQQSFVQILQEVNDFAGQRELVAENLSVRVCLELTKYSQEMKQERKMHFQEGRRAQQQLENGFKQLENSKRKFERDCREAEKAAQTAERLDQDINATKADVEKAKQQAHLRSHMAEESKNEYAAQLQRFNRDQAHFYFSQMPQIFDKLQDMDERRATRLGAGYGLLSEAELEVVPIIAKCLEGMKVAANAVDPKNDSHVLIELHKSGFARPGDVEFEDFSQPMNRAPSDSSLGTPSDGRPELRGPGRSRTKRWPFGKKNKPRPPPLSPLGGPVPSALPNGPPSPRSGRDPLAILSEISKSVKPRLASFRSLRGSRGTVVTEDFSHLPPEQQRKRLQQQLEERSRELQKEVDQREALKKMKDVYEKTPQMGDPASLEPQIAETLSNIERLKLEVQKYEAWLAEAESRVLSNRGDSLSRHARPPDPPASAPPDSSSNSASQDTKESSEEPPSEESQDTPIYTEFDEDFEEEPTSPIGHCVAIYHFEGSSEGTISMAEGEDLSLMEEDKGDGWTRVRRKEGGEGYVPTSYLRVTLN
inactive: [1] 0.003 | [2] -0.026 | [3] -0.009 | [4] -0.045 | [5] 0.139 | [6] 0.08 | [7] 0.026 | [8] -0.012 | [9] -0.058 | [10] 0.015

VPS13B (UniProt Q7Z7G8)
inactive: [1] 0.02 | [2] -0.028 | [3] 0.06 | [4] 0.057 | [5] -0.011 | [6] 0.008 | [7] -0.011 | [8] -0.008 | [9] 0.002 | [10] 0.002

VTI1A (UniProt Q96AJ9)
Chain of UniProt Q96AJ9 (Q96AJ9 whole entry, looked up): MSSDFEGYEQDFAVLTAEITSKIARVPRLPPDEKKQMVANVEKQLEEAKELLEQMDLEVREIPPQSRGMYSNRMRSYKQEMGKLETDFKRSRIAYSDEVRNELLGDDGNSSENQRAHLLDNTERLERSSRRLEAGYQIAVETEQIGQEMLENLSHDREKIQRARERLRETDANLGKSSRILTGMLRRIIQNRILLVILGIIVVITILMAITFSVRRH
inactive: [1] -0.039 | [2] 0.015 | [3] 0.011 | [4] 0.095 | [5] -0.023 | [6] -0.014 | [7] -0.035 | [8] 0.052 | [9] -0.013 | [10] -0.009

WDCP (UniProt Q9H6R7)
Chain of UniProt Q9H6R7 (Q9H6R7 whole entry, looked up): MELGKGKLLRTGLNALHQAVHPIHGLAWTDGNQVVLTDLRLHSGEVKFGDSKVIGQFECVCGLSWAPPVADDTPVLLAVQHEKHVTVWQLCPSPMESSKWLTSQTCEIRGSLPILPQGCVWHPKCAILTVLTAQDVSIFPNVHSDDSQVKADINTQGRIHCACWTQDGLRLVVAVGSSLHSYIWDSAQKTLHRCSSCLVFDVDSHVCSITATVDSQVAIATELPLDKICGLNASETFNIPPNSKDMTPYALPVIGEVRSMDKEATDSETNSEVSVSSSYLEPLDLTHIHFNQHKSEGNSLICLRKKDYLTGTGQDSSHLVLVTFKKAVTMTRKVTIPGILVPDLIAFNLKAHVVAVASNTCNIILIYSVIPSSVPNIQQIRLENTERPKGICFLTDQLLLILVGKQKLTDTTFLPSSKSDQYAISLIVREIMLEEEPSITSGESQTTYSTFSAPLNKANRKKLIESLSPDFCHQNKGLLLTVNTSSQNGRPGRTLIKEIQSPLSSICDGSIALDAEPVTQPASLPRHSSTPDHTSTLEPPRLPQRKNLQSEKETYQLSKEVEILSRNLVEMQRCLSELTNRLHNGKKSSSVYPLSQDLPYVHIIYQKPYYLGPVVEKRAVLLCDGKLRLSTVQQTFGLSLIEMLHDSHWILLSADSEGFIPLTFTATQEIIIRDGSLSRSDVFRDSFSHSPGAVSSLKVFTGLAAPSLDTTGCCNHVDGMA
inactive: [1] 0.003 | [2] 0.013 | [3] -0.103 | [4] -0.023 | [5] 0.061 | [6] -0.087 | [7] 0.025 | [8] -0.004 | [9] 0.116 | [10] -0.06

TRAM1 (UniProt Q15629)
inactive: [1] 0.024 | [2] -0.063 | [3] -0.006 | [4] 0.048 | [5] 0.005 | [6] 0.027 | [7] 0.02 | [8] -0.101 | [9] 0.028 | [10] 0.015

WDR41 (UniProt Q9HAD4)
Chain of UniProt Q9HAD4 (Q9HAD4 whole entry, looked up): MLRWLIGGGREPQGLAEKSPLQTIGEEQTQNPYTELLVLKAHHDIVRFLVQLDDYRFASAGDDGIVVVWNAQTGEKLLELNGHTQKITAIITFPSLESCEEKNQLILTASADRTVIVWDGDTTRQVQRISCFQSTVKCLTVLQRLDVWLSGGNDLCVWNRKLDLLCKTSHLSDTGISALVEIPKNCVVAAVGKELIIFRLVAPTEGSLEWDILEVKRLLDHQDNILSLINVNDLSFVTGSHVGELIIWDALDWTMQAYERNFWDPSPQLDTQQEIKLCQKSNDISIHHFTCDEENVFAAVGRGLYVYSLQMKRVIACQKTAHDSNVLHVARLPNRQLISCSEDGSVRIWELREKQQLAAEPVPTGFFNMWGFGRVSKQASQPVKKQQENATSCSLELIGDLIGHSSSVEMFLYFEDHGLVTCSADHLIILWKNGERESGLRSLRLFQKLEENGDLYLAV
inactive: [1] 0.044 | [2] 0 | [3] -0.007 | [4] 0.001 | [5] 0.002 | [6] 0.008 | [7] 0.036 | [8] -0.011 | [9] -0.04 | [10] 0.033

UCHL5 (UniProt Q9Y5K5)
Chain of UniProt Q9Y5K5 (Q9Y5K5 whole entry, looked up): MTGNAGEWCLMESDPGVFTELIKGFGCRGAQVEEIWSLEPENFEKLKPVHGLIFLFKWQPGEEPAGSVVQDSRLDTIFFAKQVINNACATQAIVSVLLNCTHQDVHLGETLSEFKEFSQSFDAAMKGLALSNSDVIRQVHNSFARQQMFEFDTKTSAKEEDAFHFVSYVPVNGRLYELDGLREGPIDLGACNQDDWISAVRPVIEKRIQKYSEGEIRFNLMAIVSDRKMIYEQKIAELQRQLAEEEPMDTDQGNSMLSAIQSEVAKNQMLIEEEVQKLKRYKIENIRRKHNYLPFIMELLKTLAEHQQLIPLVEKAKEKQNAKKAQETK
inactive: [1] 0.014 | [2] -0.07 | [3] 0.019 | [4] 0.053 | [5] 0.048 | [6] 0.075 | [7] 0.08 | [8] 0.003 | [9] 0.057 | [10] 0.024
